# From PubChem BioAssay
# In the library only some 21% were active in any assay of this set; here they are far more common.
# Pf growth 48h: P. falciparum growth inhibition at 48 hours (one generation); hit rate 5.9% among 310,000; P. falciparum luciferase growth in erythrocytes, 48 h; AID 504832; Potency, µM (titrated, usually from 28.7 µM), for inactives: at the top dose activity change, negative = inhibition, most hits filed as inhibitors; further: potency means the concentration at half of the fitted maximal effect; on the % scale 0 is the no-effect control and ±100 the full control effect
#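 Compounds are pin-transferred into medium, infected erythrocytes (2% hematocrit, 0.1% parasitemia final) are added, and plates sit one parasite generation at 37 C in 5% CO2. Detection reagent is then added and luminescence measured.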
# Pf growth 96h: P. falciparum growth inhibition at 96 hours; P. falciparum luciferase reporter growth, 96 h; Potency, µM (titrated, usually from 28.7 µM), for inactives: at the highest dose activity change, negative = inhibition, actives largely listed as inhibitors; hit rate 6.9% among 320,000; AID 504834; further: potency means the concentration at half of the fitted maximal effect; on the % scale 0 is the no-effect control and ±100 the full control effect
#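 Parasite growth measured via integrated firefly luciferase reporter in P. falciparum. Infected erythrocytes at 2% hematocrit, 0.05% parasitemia final were treated 96 hours at 37 C under 5% CO2, and luminescence was read.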
# HCMV antiviral: blocks human cytomegalovirus replication; hit rate 4.5% among 410,000; activity change, negative = inhibition, % at 57.5 µM; HFF cells, HCMV-luciferase reporter, 72 h; hits give low values; in the data active means activity change below about -60%; inconclusive means no clear call, values can overlap the other calls; inactive means above about -39%; further: on the % scale 0 is the no-effect control and ±100 the full control effect
#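 Cell-based, HFFs, 1000 cells/well, 16 h 37C; cpds in DMSO + HCMV-luc, MOI 1 PFU/cell; 72 h 37C; OneGlo luminescence after 5 min RT; norm. to buffer vs Salinomycin 10uM.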
# CHX counter: counter-screen for Shiga toxin inhibitors: cycloheximide protein synthesis inhibition; cell reporter, cycloheximide protein synthesis inhibition counterscreen; max response, %; hit rate 12% among 300,000; AID 2314; in the data active means max response mostly above about 13%, no sharp cut-off; inactive means mostly below about 14%; further: read at 38.3 µM for the half of the compounds with a filed dose; 0% is about no effect
# HCV inhibitor: HCV inhibition; Huh7.5.1 HCVcc-Cre infection, luciferase reporter, 44 h; Potency, µM (titrated, usually from 41.8 µM), for inactives: top-dose activity change, negative = inhibition, actives largely listed as inhibitors; hit rate 3.4% among 340,000; AID 651820; further: potency means the concentration at half of the fitted maximal effect; on the % scale 0 is the no-effect control and ±100 the full control effect
#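 1,000 cells/well; 4 h culture; + compound; + HCVcc-Cre (~0.5 moi); 44 h; luciferase substrate, RT 15 min; read 15 sec.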
# Shiga inhibitor: blocks Shiga toxin action in Vero cells. Vero cells, Shiga toxin protein synthesis inhibition reporter. inhibition, % at 38.7 µM. hit rate 9.2% among 290,000. AID 2315; in the data active means inhibition mostly above about 28%, no sharp cut-off; inactive means mostly below about 43%; further: 0% is about no effect
# * marks the source's active call; other numbers are inactive results; i = inactive; ? = inconclusive; . = not tested or not shown; + = active, no number; [ ] = dose if it differs, or a comment. Unless noted, the call rests on the fitted dose curve; in most records, active means well fitted inhibition curve with a large enough effect; inconclusive means small, poorly fitted or top-dose-only effect, or another doubt; inactive means no such curve, though single readings can be large or run the other way.
SMILES,Pf growth 48h,Pf growth 96h,HCMV antiviral,CHX counter,HCV inhibitor,Shiga inhibitor
CCOC(=O)C(=O)Nc1cc(C)on1,170%,-3%,20,72*,10%,80*
COCCNC(=S)N(CCc1c(C)[nH]c2ccc(C)cc12)Cc1cc(OC)c(OC)c(OC)c1,?,9.3µM*,-22,5,?,-8
COc1ccc(Oc2ncnc3sccc23)cc1,84%,77%,-9,42*,21%,66*
Cc1nnc(SC(=O)N2c3ccccc3Sc3ccccc32)s1,10µM*,.,?,-3,?,-12
Cc1cc(NC(=O)Nc2cccc(Cl)c2)n(-c2ccccn2)n1,?,?,0,2,11µM*,20
Cc1ccc(S(=O)(=O)N(CC(O)Cn2c3ccccc3c3ccccc32)c2cccc(C(=O)NCCO)c2)cc1 (configuration not stated),.,.,-33,.,.,.
CCC(=O)c1ccc(N2CCN(C(=O)COc3ccccc3F)CC2)c(F)c1,?,30%,-14,-1,?,-21
COc1ccc(C(=O)Sc2ccc(Cl)cc2)cc1OC,-29%,187%,21,8,?,12
CCCC[C@@H](CN[C@H](C)CNC)NCC1CCC(C(C)(C)C)CC1 (some centres not stated),?,?,-87*,-1,?,-6
Cc1oc(-c2ccccc2)nc1CN1C(=O)C(C)N=C(c2ccccc2F)c2cc(Cl)ccc21 (configuration not stated),?,2.3µM*,27,-2,?,-14
COc1ccc(CCNC(=O)CCn2c(SCC#N)nc3ccccc3c2=O)cc1OC,8%,.,-8,-1,13µM*,-6
O=C(NC(=S)Nc1ccc(Cc2ccncc2)cc1)c1ccccc1,-66%,?,?,37*,-1%,34
Cc1ccccc1Nc1nn2c(=O)c3ccccc3nc2s1,80%,2.6µM*,29,11,-9%,21
NS(=O)(=O)c1cccc(NS(=O)(=O)c2ccc3ccccc3c2)c1,31%,35%,.,-3,-6%,-13
C=CCNC(=O)C1CCN(c2cc(C)nc(-c3ccccc3)n2)CC1,?,-8%,-31,-3,-13%,-10
Cc1cc(OCc2cn3cccnc3n2)ccc1Cl,28%,8%,54,71*,?,65*
NC(=O)CSc1nnc(NC(=O)C23CC4CC(CC(C4)C2)C3)s1,32%,31%,.,36*,8%,23
CCN(CC)C(=O)c1sc2c(c1C)c(=O)n(Cc1ccccc1)c(=O)n2Cc1c(C)cc(C)cc1C,.,.,-21,.,.,.
N=c1c(C(=O)NCc2ccc(F)cc2)cc2c(=O)n3ccccc3nc2n1Cc1ccco1,21%,?,32,-3,1µM*,2
Cc1oc2c(CN3CCCC3)c(O)ccc2c(=O)c1Oc1ccccc1Br,1.7µM*,6%,51,-3,5%,9
CCOc1ccccc1CN1CCNC(=O)C1CC(=O)NCc1nccn1CC (configuration not stated),-21%,1%,-67*,6,-14%,-9
COc1cc(NC(=O)/C=C/c2ccccc2)c(C(=O)O)cc1OC,3%,35%,6,0,13%,10
N#CCSc1nc2ccccc2c2nc3ccccc3n12,?,7.4µM*,-103*,5,?,+
COC(=O)c1ccc(NC(=S)NC2CCCCC2C)cc1 (configuration not stated),9%,?,-33,25*,6%,16
Cc1ccc(Cl)cc1Nc1nn2c(=O)c3ccc(C(=O)Nc4ccc(F)cc4)cc3nc2s1,.,.,-14,.,.,.
SMILES,Pf growth 48h,Pf growth 96h,HCMV antiviral,CHX counter,HCV inhibitor,Shiga inhibitor
Clc1ccc2oc(-c3ccccc3)cc(=NCCCN3CCOCC3)c2c1,4.7µM*,?,7,25*,?,93*
COc1cc2c(cc1OC)CN(C(=O)COc1ccccc1C#N)CC2,?,?,81,22*,-22%,19
COc1ccc2c(C)cc(SCC(=O)N(C)C3CCS(=O)(=O)C3)nc2c1 (configuration not stated),24%,?,18,7,?,-13
COc1ccc(OCc2nnc(SCC(=O)Nc3ccccc3C#N)o2)cc1,3%,15%,-23,-4,9%,-2
Fc1ccc(-c2noc3nc(Oc4ccccc4F)ccc23)cc1,.,.,58,.,.,.
O=C(O)c1csc(-c2cccc(Cl)c2)n1,35%,39%,-9,9.7*,4%,5
Cc1cccc(S(=O)(=O)c2cn(Cc3ccccc3)c3cc(N4CCC(C)CC4)c(F)cc3c2=O)c1,.,.,13,-1,.,-6
CCOc1cc(N(CC)CC)ccc1/C=C(/C#N)c1nc2ccccc2[nH]1,-19%,8.3µM*,-24,27*,2.5µM*,82*
COc1cc2nc(NC(=O)c3ccco3)sc(=O)c2cc1OC,1%,13%,?,1,-11%,14
Cc1cc(C(=O)N/N=C/c2cccc([N+](=O)[O-])c2)c2ccccc2n1,13%,11%,-34,-3,-15%,15
CN1c2ccc(Cl)cc2-c2nc(SCC(=O)NCc3ccc(F)cc3)ncc2S1(=O)=O,.,.,18,.,.,.
COc1ccc(C(=O)N2CCCCCCC2)cc1OC1CCN(C(C)C)CC1,12%,3.7µM*,8,5,3%,-7
CCCC(=O)N1CCN(c2ccc(NC(=O)c3ccc([N+](=O)[O-])o3)cc2Cl)CC1,?,21%,-109*,-16,?,-35
CCOC(=O)c1cccc(Nc2c3c(nc4ccccc24)CCC3)c1,.,.,-27,.,.,.
CCOc1ccc(N(CC(=O)Nc2ccc(C)cc2C)S(C)(=O)=O)cc1,?,-186%,28,9,-6%,6
Cc1ccc(C(=O)Nc2cccc(C(F)(F)F)c2)cc1NC(=O)c1nccn1C,17%,60%,?,-1,31%,-3
CC1CCC(C(C)C)C(OC(=O)COC(=O)c2ccc(=O)[nH]c2)C1 (configuration not stated),64%,117%,?,-2,8%,-5
O=C(Cc1ccc(Br)cc1)N1CCN(Cc2ccccc2)CC1,?,?,-1,18*,15%,21
CC(=O)c1ccc(NC(=S)Nc2cccc(Cl)c2C)cc1,16%[5.75 µM],-16%,-39,-4,-15%,4
O=C(CSc1nnc(CN2CCOCC2)n1-c1ccccc1)N1CCc2ccccc21,3%,13µM*,-14,-2,-1%,-12
O=C(C1CCN(c2nnc(N3CCCC3=O)s2)CC1)N1CCN(Cc2ccc3c(c2)OCO3)CC1,?,?,22,-2,-5%,3
CCOC(=O)CCc1c(C)c2ccc(OC3CCCCC3=O)cc2oc1=O (configuration not stated),?,-22%,29,21*,25%,27
CCC(NC(=O)c1ccccc1Br)c1ccccc1 (configuration not stated),16%,16%,-4,-1,19%,-2
COC(=O)C(NS(N)(=O)=O)C(C)C (configuration not stated),.,.,.,-7,.,-17
O=C(Nc1nnc([C@@H]2C[C@H](O)[C@@H](CO)O2)s1)Nc1cccc(Cl)c1Cl,.,.,10,.,.,.
